Several values for one entry are separate records, joined by “and”; a condition that tells them apart may be missing. Identical values can stand only once. Screen size: about 5,500 compounds; about 2,000 (36%) were called active. Not shown: some 18% with an inconclusive outcome. No stated cut-off is given here; in the data, active means normalized growth mostly below about 0.91 (no sharp cut-off); inconclusive means no clear call, values can overlap the other calls; inactive means mostly above about 0.92. This is one part of the list.
Experiment: chemical genetic growth profiling, strain panel (AID 1159580);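 further: tested at 20 µM; growth read once vehicle control cultures reached saturation at 30 °C; 1 = growth at the plate median or of vehicle wells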
Conditions: growth OD

Measured: normalized growth

CC(CCc1ccccc1)NCC(O)c1ccc(O)c(C(N)=O)c1 (stereo not given)
inactive: S. cerevisiae deletion strains, locus YJR075W, strain HOC1, stronger effect = lower value 1 | S. cerevisiae deletion strains, locus YKL009W, strain mrt4, stronger effect = lower value 1.01 | S. cerevisiae deletion strains, locus YKL068W, stronger effect = lower value 1.01 | S. cerevisiae deletion strains, locus YKL085W, strain MDH1 (second series), stronger effect = lower value 1.01 | S. cerevisiae deletion strains, locus YKL085W, strain MDH1, stronger effect = lower value 1.01 | S. cerevisiae deletion strains, locus YKL160W, strain elf1, stronger effect = lower value 1 | S. cerevisiae deletion strains, locus YKL190W, strain CNB1, stronger effect = lower value 1 | S. cerevisiae deletion strains, locus YKR001C, strain vps1, stronger effect = lower value 1.03 | S. cerevisiae deletion strains, locus YKR026C, strain gcn3, stronger effect = lower value 1.01 | S. cerevisiae deletion strains, locus YKR091W, strain srl3, stronger effect = lower value 0.997 | S. cerevisiae deletion strains, locus YLL001W, strain dnm1, stronger effect = lower value 1 | S. cerevisiae deletion strains, locus YLL026W, stronger effect = lower value 1 | S. cerevisiae deletion strains, locus YLL041C, strain sdh2, stronger effect = lower value 1 | S. cerevisiae deletion strains, locus YLR027C, strain aat2, stronger effect = lower value 0.992 | S. cerevisiae deletion strains, locus YLR039C, strain RIC1, stronger effect = lower value 1.05 | S. cerevisiae deletion strains, locus YLR058C, strain SHM2, stronger effect = lower value 1 | S. cerevisiae deletion strains, locus YLR102C, strain apc9, stronger effect = lower value 1.01 | S. cerevisiae deletion strains, locus YLR113W, strain HOG1, stronger effect = lower value 1.08 | S. cerevisiae deletion strains, locus YLR221C, strain rsa3, stronger effect = lower value 1.01 | S. cerevisiae deletion strains, locus YLR258W, strain gsy2, stronger effect = lower value 1.01 | S. cerevisiae deletion strains, locus YLR262C, strain YPT6 (second series), stronger effect = lower value 1.02 | S. cerevisiae deletion strains, locus YLR262C, strain YPT6, stronger effect = lower value 1.04 | S. cerevisiae deletion strains, locus YLR268W, strain sec22, stronger effect = lower value 1.02 | S. cerevisiae deletion strains, locus YLR320W, strain mms22, stronger effect = lower value 1.02 | S. cerevisiae deletion strains, locus YLR330W, strain CHS5, stronger effect = lower value 1.01 | S. cerevisiae deletion strains, locus YLR342W, strain FKS1 (second series), stronger effect = lower value 1.08 | S. cerevisiae deletion strains, locus YLR342W, strain FKS1, stronger effect = lower value 1.01 | S. cerevisiae deletion strains, locus YLR357W, strain rsc2, stronger effect = lower value 0.96 | S. cerevisiae deletion strains, locus YLR370C, strain arc18, stronger effect = lower value 1 | S. cerevisiae deletion strains, locus YLR371W, strain rom2, stronger effect = lower value 1.02 | S. cerevisiae deletion strains, locus YLR384C, strain iki3, stronger effect = lower value 1.02 | S. cerevisiae deletion strains, locus YLR418C, strain cdc73, stronger effect = lower value 1.06 | S. cerevisiae deletion strains, locus YML016C, strain PPZ1, stronger effect = lower value 1.01 | S. cerevisiae deletion strains, locus YML032C, strain rad52, stronger effect = lower value 0.996 | S. cerevisiae deletion strains, locus YML120C, strain ndi1, stronger effect = lower value 1.01 | S. cerevisiae deletion strains, locus YML124C, strain tub3, stronger effect = lower value 1.01 | S. cerevisiae deletion strains, locus YMR058W, strain fet3, stronger effect = lower value 1 | S. cerevisiae deletion strains, locus YMR078C, strain ctf18, stronger effect = lower value 1.01 | S. cerevisiae deletion strains, locus YMR125W, strain sto1, stronger effect = lower value 0.997 | S. cerevisiae deletion strains, locus YMR129W, stronger effect = lower value 1.01 | S. cerevisiae deletion strains, locus YMR205C, strain PFK2, stronger effect = lower value 1.01 | S. cerevisiae deletion strains, locus YMR223W, strain ubp8, stronger effect = lower value 1.04 | S. cerevisiae deletion strains, locus YMR231W, strain pep5, stronger effect = lower value 1.01 | S. cerevisiae deletion strains, locus YMR263W, strain SAP30, stronger effect = lower value 0.988 | S. cerevisiae deletion strains, locus YMR307W, strain GAS1, stronger effect = lower value 1.04 | S. cerevisiae deletion strains, locus YNL067W, strain RPL9B, stronger effect = lower value 0.988 | S. cerevisiae deletion strains, locus YNL071W, strain lat1, stronger effect = lower value 1 | S. cerevisiae deletion strains, locus YNL153C, strain GIM3, stronger effect = lower value 0.979 and 1.02 | S. cerevisiae deletion strains, locus YNL175C, strain NOP13, stronger effect = lower value 1.01 | S. cerevisiae deletion strains, locus YNL183C, strain NPR1, stronger effect = lower value 0.986 | S. cerevisiae deletion strains, locus YNL197C, strain WHI3, stronger effect = lower value 0.999 | S. cerevisiae deletion strains, locus YNL209W, strain ssb2, stronger effect = lower value 1.01 | S. cerevisiae deletion strains, locus YNL224C, strain SQS1, stronger effect = lower value 1.01 | S. cerevisiae deletion strains, locus YNL233W, strain BNI4, stronger effect = lower value 0.994 | S. cerevisiae deletion strains, locus YNL248C, strain rpa49, stronger effect = lower value 0.998 | S. cerevisiae deletion strains, locus YNL250W, strain rad50, stronger effect = lower value 1.03 | S. cerevisiae deletion strains, locus YNL271C, strain bni1, stronger effect = lower value 1.01 | S. cerevisiae deletion strains, locus YNL298W, strain CLA4, stronger effect = lower value 1.02 | S. cerevisiae deletion strains, locus YNL307C, strain MCK1, stronger effect = lower value 1.03 | S. cerevisiae deletion strains, locus YNL322C, strain KRE1 (second series), stronger effect = lower value 0.993 | S. cerevisiae deletion strains, locus YNL322C, strain KRE1, stronger effect = lower value 0.998 | S. cerevisiae deletion strains, locus YNR049C, strain mso1, stronger effect = lower value 0.999 | S. cerevisiae deletion strains, locus YNR052C, strain pop2, stronger effect = lower value 1.02 | S. cerevisiae deletion strains, locus YOL006C, strain TOP1, stronger effect = lower value 0.976 | S. cerevisiae deletion strains, locus YOL012C, strain htz1 0.754 | S. cerevisiae deletion strains, locus YOL147C, strain pex11, stronger effect = lower value 1.01 | S. cerevisiae deletion strains, locus YOR001W, strain rrp6, stronger effect = lower value 1.02 | S. cerevisiae deletion strains, locus YOR061W, strain CKA2, stronger effect = lower value 1.01 | S. cerevisiae deletion strains, locus YOR069W, strain VPS5, stronger effect = lower value 1 | S. cerevisiae deletion strains, locus YOR070C, strain gyp1, stronger effect = lower value 0.996 | S. cerevisiae deletion strains, locus YOR080W, strain dia2, stronger effect = lower value 0.999 | S. cerevisiae deletion strains, locus YOR083W, strain WHI5 (second series), stronger effect = lower value 1.02 | S. cerevisiae deletion strains, locus YOR083W, strain WHI5, stronger effect = lower value 1.01 | S. cerevisiae deletion strains, locus YOR106W, strain vam3, stronger effect = lower value 1.02 | S. cerevisiae deletion strains, locus YOR136W, strain idh2, stronger effect = lower value 1 | S. cerevisiae deletion strains, locus YOR144C, strain elg1, stronger effect = lower value 1.01 | S. cerevisiae deletion strains, locus YOR184W, strain ser1, stronger effect = lower value 1.01 | S. cerevisiae deletion strains, locus YOR231W, strain MKK1, stronger effect = lower value 1.07 | S. cerevisiae deletion strains, locus YOR265W, strain rbl2, stronger effect = lower value 0.992 | S. cerevisiae deletion strains, locus YOR270C, strain vph1, stronger effect = lower value 1.04 | S. cerevisiae deletion strains, locus YOR290C, strain snf2, stronger effect = lower value 1.03 | S. cerevisiae deletion strains, locus YOR316C, strain cot1, stronger effect = lower value 1.02 | S. cerevisiae deletion strains, locus YPL051W, strain arl3, stronger effect = lower value 1 | S. cerevisiae deletion strains, locus YPL055C, strain LGE1, stronger effect = lower value 0.945 and 0.997 | S. cerevisiae deletion strains, locus YPL078C, strain atp4, stronger effect = lower value 1 | S. cerevisiae deletion strains, locus YPL106C, strain sse1, stronger effect = lower value 1.01 | S. cerevisiae deletion strains, locus YPL240C, strain hsp82, stronger effect = lower value 1.01 | S. cerevisiae deletion strains, locus YPL241C, strain CIN2, stronger effect = lower value 1 | S. cerevisiae deletion strains, locus YPL256C, strain CLN2, stronger effect = lower value 1.04 | S. cerevisiae deletion strains, locus YPR119W, strain clb2, stronger effect = lower value 1.02 | S. cerevisiae deletion strains, locus YPR141C, strain kar3, stronger effect = lower value 1.01 | S. cerevisiae deletion strains, locus YPR163C, strain tif3, stronger effect = lower value 1.03 | S. cerevisiae deletion strains, locus YPR167C, strain met16, stronger effect = lower value 1.01 | S. cerevisiae deletion strains, strain wtn01, stronger effect = lower value 1.03 | S. cerevisiae strains, strain wild type, stronger effect = lower value 1

Reference: PubChem BioAssay AID1159580 (chemical genetic matrix, 2015)
